Bioassay records (PubChem)
Hits are enriched below; roughly 19% of the tested compounds scored in any of these assays.
IL1B secr inh: inhibitors of inflammasome signaling (IL-1 beta secretion) | THP-1 LPS/ATP IL-1B secretion, AlphaLISA, 16 h; active compounds read low | activity change, % at 57.5 µM | 360,000 compounds, 4.7% hits; in the data active = activity change below about -50%; inconclusive = mostly about -30% to -49%
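Secreted IL-1B measured by AlphaLISA bead assay after 16 h compound exposure of THP-1 cells; compounds (final up to 57.5 uM) added 1 h before LPS (250 ng/mL) and ATP (1.25 mM) stimulation; lower signal means less secretion.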
DT40 TDP1 CPT: DT40-hTDP1 cell growth loss with CPT; chicken DT40 Tdp1-/-;hTDP1 cells + 20 nM CPT, ATP luminescence, 48 h; Potency, µM (series often up to 46.2 µM), actives largely listed as inhibitors; 420,000 compounds, 12% hits; note: nearly all actives have a fitted effect of over 55% in size
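Chicken DT40 Tdp1-/- cells stably complemented with human TDP1 were seeded at 400 cells/well in medium containing 20 nM camptothecin, exposed to pin-transferred compounds, and grown at 37 °C for at least 48 hr. Viability was read as ATP luminescence.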
HT1080NT lethal: kills 2HG-producing HT-1080-NT fibrosarcoma cells. HT-1080-NT fibrosarcoma viability, CellTiter-Glo ATP luminescence, 48 h. AID 686970. Potency, µM (series often up to 46.1 µM), hits mostly cytotoxic. 360,000 compounds, 1.6% hits;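 note: NT is the 2HG producing partner of a matched IDH1 knockdown line; nearly all actives have a fitted effect of over 55% in size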
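Viability by CellTiter-Glo luminescence after 48 h compound exposure at 37C of HT-1080-NT cells (750/well, RPMI, 5% FBS). % activity scaled between DMSO wells and medium-only wells, then curve-fitted and categorized by curve class.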
ELG1 DNA repair: inhibitors of ELG1-dependent DNA repair in HEK293T cells; HEK293T ELG1-luciferase reporter, luminescence, 16 h; DNA damage induced by 5-fluorouridine; Potency, µM (doses to about 46.1 µM), hits mostly inhibitors; 330,000 compounds, 2.3% hits; AID 504467; note: nearly all actives have a fitted effect of over 55% in size
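DMSO vehicle served as the neutral condition. Each well held 2,000 cells given 5-fluorouridine plus compound; after 16 hr at 37 °C/5% CO2, ONE-Glo was added and luciferase measured 30 min later.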
HT1080 IDH1KD tx: HT-1080 IDH1 knockdown cell toxicity (counter line); 360,000 compounds, 2% hits; HT-1080 IDH1 knockdown viability, ATP luminescence, 48 h; Potency, µM (highest dose often 46.1 µM), most hits filed as cytotoxic
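Knockdown cells (IDH1KD HT-1080) received compounds 2 h after plating at 750 cells/well and were kept 48 h at 37 °C in 5% FBS RPMI. A CellTiter-Glo luminescence read gave % activity for curve fitting.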
DT40 TDP1 no CPT: qHTS for Inhibitors of human tyrosyl-DNA phosphodiesterase 1 (TDP1): qHTS in cells in absence of CPT. AID 686978, 2013. Potency, µM (top dose mostly 46.2 µM), hits mostly inhibitors. 420,000 compounds, 15% hits. DT40 Tdp1-/- hTDP1 cells, no CPT, ATP luminescence, 48 h; note: nearly all actives have a fitted effect of over 55% in size
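Chicken DT40 Tdp1-/- cells complemented with human TDP1, screened without camptothecin (DMSO vehicle only), 400 cells/well. Compounds pin-transferred, cells incubated at 37 °C for at least 48 hr. Growth read as ATP-dependent luminescence (CellTiter-Glo, 30 min at RT).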
Numbers stand for hits. Unless noted, calls come from the whole dose curve; as a rule, active = well fitted curve in the direction sought with a large enough effect; inconclusive = small, poorly fitted or top-dose-only effect, or another doubt; inactive = no such curve, though single readings can be large; an effect the other way counts as inactive or inconclusive.

What do the screens show for `O=c1[nH]c(=O)n(Cc2ccccc2Cl)c(O)c1C=Nc1ccc(F)cc1`?
IL1B secr inh: inactive; DT40 TDP1 CPT: inactive; HT1080NT lethal: inactive; ELG1 DNA repair: inactive; HT1080 IDH1KD tx: inactive; DT40 TDP1 no CPT: inactive

What do the screens show for `CCOC(=O)[C@]12Cc3cc(OC)ccc3[C@H]1N(CCC(=O)OC)C(=O)c1cc(OC)ccc12`?
IL1B secr inh: -54; DT40 TDP1 CPT: inconclusive; HT1080NT lethal: inconclusive; HT1080 IDH1KD tx: inconclusive; DT40 TDP1 no CPT: 15µM

Results for Cc1cccc(-n2c(/C=C/c3cccc4ccccc34)nc3ccccc3c2=O)c1 ?
DT40 TDP1 CPT: 9.2µM; DT40 TDP1 no CPT: 6.5µM

How did Nc1ncn[nH]1 do in these assays?
IL1B secr inh: inactive; DT40 TDP1 CPT: inconclusive; HT1080NT lethal: inactive; HT1080 IDH1KD tx: inactive; DT40 TDP1 no CPT: inconclusive

Results for CCOC(=O)[C@]12Cc3ccccc3[C@H]1N(CCC(=O)OC)C(=O)c1cc(OC)ccc12 ?
IL1B secr inh: -118; DT40 TDP1 CPT: inconclusive; HT1080NT lethal: inconclusive; HT1080 IDH1KD tx: inconclusive; DT40 TDP1 no CPT: inconclusive

How did Cn1c(NN=O)nc2ccccc21 do in these assays?
IL1B secr inh: inactive; DT40 TDP1 CPT: inconclusive; HT1080NT lethal: inconclusive; ELG1 DNA repair: inconclusive; HT1080 IDH1KD tx: 4.6µM; DT40 TDP1 no CPT: inconclusive

What do the screens show for `Cc1ccc2scc(N3CCN(C)CC3)c(=O)c2c1`?
DT40 TDP1 CPT: inactive; DT40 TDP1 no CPT: inactive

How did CC[C@@H](CO)NC(=O)[C@H]1C=C2c3cccc4c3c(cn4C)C[C@H]2N(C)C1 do in these assays?
DT40 TDP1 CPT: 8.4µM; DT40 TDP1 no CPT: 13µM

What do the screens show for `CCCn1c2ccccc2c2nnc(SCC(=O)Nc3cccc(C(C)=O)c3)nc21`?
DT40 TDP1 CPT: inconclusive; DT40 TDP1 no CPT: 15µM

How did CCN(CC)C(=O)c1ccc(NC(=O)c2cc(S(=O)(=O)N3CCCCCC3)ccc2OC)cc1 do in these assays?
IL1B secr inh: inactive; DT40 TDP1 CPT: inactive; HT1080NT lethal: inactive; ELG1 DNA repair: inactive; HT1080 IDH1KD tx: inactive; DT40 TDP1 no CPT: inconclusive

What do the screens show for `S=P(NCCSCc1ccccc1)(N1CC1)N1CC1`?
IL1B secr inh: inactive; DT40 TDP1 CPT: 3.7µM; HT1080NT lethal: inactive; HT1080 IDH1KD tx: inactive; DT40 TDP1 no CPT: 7.3µM

What do the screens show for `CCC(=O)[C@@H](C)[C@@H](O)[C@H](C)C[C@@H](C)C1OC(=O)C[C@@]2(O)CC=C(C)C(O2)C(C)=CCCC[C@H](O[C@H]2C[C@@H](OC(N)=O)[C@H](O)[C@@H](C)O2)C=C[C@H](C)C[C@H]1C` (some centres undefined)?
IL1B secr inh: inactive; DT40 TDP1 CPT: 0.46µM; HT1080NT lethal: 12µM; HT1080 IDH1KD tx: 21µM; DT40 TDP1 no CPT: 0.52µM

What do the screens show for `CCNc1nc(NC(C)(C)C)nc(SC)n1`?
IL1B secr inh: inactive; DT40 TDP1 CPT: inconclusive; HT1080NT lethal: inactive; HT1080 IDH1KD tx: inactive; DT40 TDP1 no CPT: inactive

What do the screens show for `COc1ccccc1-n1c(-c2ccccc2F)nc2ccccc2c1=O`?
IL1B secr inh: inactive; DT40 TDP1 CPT: inconclusive; HT1080NT lethal: inactive; HT1080 IDH1KD tx: inactive; DT40 TDP1 no CPT: inconclusive

Results for COc1ccc(OC)c(CN2C(=O)c3ccccc3C2c2nnnn2-c2c(C)cccc2C)c1 (centres undefined) ?
IL1B secr inh: inactive; DT40 TDP1 CPT: inconclusive; HT1080NT lethal: inactive; HT1080 IDH1KD tx: inactive; DT40 TDP1 no CPT: inconclusive

What do the screens show for `CC[N+](C)(CC)CCCCOc1ccc2c(c1)C(=O)c1cc(OCCCC[N+](C)(CC)CC)ccc1-2`?
IL1B secr inh: inactive; DT40 TDP1 CPT: inconclusive; HT1080NT lethal: inactive; ELG1 DNA repair: inactive; HT1080 IDH1KD tx: inactive; DT40 TDP1 no CPT: 29µM

How did Cc1ccnc(-n2c(C)nc3ccccc3c2=O)c1 do in these assays?
IL1B secr inh: inactive; DT40 TDP1 CPT: inactive; HT1080NT lethal: inactive; ELG1 DNA repair: inconclusive; HT1080 IDH1KD tx: inactive; DT40 TDP1 no CPT: inconclusive

What do the screens show for `Cc1cc(N(CCCl)CCCl)ccc1C=Cc1ccncn1`?
IL1B secr inh: inactive; DT40 TDP1 CPT: 2.6µM; HT1080NT lethal: inactive; HT1080 IDH1KD tx: inconclusive; DT40 TDP1 no CPT: 4.6µM

How did Cc1cc(N(CCCl)CCCl)ccc1/C=N/N=C(\N)c1cnccn1 do in these assays?
IL1B secr inh: -55; DT40 TDP1 CPT: 7.3µM; HT1080NT lethal: inactive; HT1080 IDH1KD tx: inactive; DT40 TDP1 no CPT: 12µM

Results for CC(C)(C)n1nnnc1C(C1CC1)N1CCC2(CC1)C(=O)NCN2c1ccccc1 (centres undefined) ?
IL1B secr inh: inactive; DT40 TDP1 CPT: inconclusive; HT1080NT lethal: inactive; HT1080 IDH1KD tx: inactive; DT40 TDP1 no CPT: 16µM

How did Cc1cccc(-n2c(/C=C/c3cn(C)c4ccccc34)nc3ccccc3c2=O)c1 do in these assays?
DT40 TDP1 CPT: 6.5µM; DT40 TDP1 no CPT: 9.2µM

How did Cc1ccc(-n2c(/C=C/c3cccc4ccccc34)nc3ccccc3c2=O)cc1 do in these assays?
DT40 TDP1 CPT: inconclusive; DT40 TDP1 no CPT: 21µM

What do the screens show for `O=C1C(=Cc2cn(-c3ccccc3)nc2-c2ccc(OCc3ccc(Cl)cc3)cc2)SC(=S)N1CCS(=O)(=O)O`?
IL1B secr inh: inconclusive; DT40 TDP1 CPT: inconclusive; HT1080NT lethal: inconclusive; HT1080 IDH1KD tx: inactive; DT40 TDP1 no CPT: inconclusive

What do the screens show for `COc1cccc(C2=CC(c3cc(Br)ccc3F)n3nnnc3N2)c1` (centres undefined)?
DT40 TDP1 CPT: 1.3µM; DT40 TDP1 no CPT: 1.3µM

Results for O=C1NC(=O)C(CCc2ccncc2)(Cc2ccc3c(c2)OCO3)C(=O)N1CCc1ccccc1 (centres undefined) ?
IL1B secr inh: inactive; DT40 TDP1 CPT: inconclusive; HT1080NT lethal: inactive; ELG1 DNA repair: inconclusive; HT1080 IDH1KD tx: inconclusive; DT40 TDP1 no CPT: 21µM

How did CN(C(=O)Oc1cccc2ccccc12)C1C=CCC1 (centres undefined) do in these assays?
IL1B secr inh: inactive; DT40 TDP1 CPT: inactive; HT1080NT lethal: inactive; HT1080 IDH1KD tx: inactive; DT40 TDP1 no CPT: inactive
